# Test results from the supplement of paper PMC3334620.
# The full ranking holds about 33,000 sequences; the median of “E-score (-0.5 to 0.5)” is about -0.035, and the highest 2% start at about 0.35. Only a selection was taken, and the highest values are over-represented in it overall.
# Target: T1, Pdr3 (UniProt P33200)
# T1 sequence: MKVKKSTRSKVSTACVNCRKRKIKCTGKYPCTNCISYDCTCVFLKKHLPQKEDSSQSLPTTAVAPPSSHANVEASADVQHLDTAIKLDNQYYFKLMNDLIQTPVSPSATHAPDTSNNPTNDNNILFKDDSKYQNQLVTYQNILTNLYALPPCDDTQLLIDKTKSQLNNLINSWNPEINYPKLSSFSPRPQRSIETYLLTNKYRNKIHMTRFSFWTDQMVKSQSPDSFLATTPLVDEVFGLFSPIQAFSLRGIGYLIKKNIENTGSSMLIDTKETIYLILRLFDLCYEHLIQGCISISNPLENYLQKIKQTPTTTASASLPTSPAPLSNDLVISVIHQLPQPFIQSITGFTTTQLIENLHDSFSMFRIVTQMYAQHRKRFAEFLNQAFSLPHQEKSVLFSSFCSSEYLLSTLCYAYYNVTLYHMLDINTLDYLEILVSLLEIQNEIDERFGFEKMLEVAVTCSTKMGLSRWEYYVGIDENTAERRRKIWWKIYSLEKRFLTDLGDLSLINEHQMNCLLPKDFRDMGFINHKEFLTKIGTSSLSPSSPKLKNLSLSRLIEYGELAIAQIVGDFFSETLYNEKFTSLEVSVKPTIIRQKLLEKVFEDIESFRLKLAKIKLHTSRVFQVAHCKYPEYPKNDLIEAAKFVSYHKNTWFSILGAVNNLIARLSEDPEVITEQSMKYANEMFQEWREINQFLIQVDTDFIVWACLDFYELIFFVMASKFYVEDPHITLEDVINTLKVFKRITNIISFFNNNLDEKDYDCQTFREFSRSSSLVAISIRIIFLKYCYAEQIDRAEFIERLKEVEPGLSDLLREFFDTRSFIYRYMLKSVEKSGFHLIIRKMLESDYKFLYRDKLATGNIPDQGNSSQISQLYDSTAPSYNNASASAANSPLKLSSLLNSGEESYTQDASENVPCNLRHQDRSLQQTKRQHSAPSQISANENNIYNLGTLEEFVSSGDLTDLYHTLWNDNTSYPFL
# Assay: PBM E-score (8-mer binding enrichment) (E-score (-0.5 to 0.5)); higher = stronger / more preferred TF binding
# Settings: protein concentration: 200 nM; construct: GST-full length
# Summary of the method: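 The E-score, a modified Wilcoxon-Mann-Whitney statistic, was computed by the Universal PBM Analysis Suite for every ungapped eight-base word pooled with its reverse complement. Scans behind it were normalised with masliner after bound GST-tagged yeast transcription factors were detected with fluorescent anti-GST. The proteins, at about 100-200 nM, had been applied to universal all-10-mer Agilent arrays made double-stranded by primer extension.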
row,Sequence,PBM E-score
1,CTCAGTAC,-0.183
2,ACCTTTAA,-0.0915
3,CATCCCAG,-0.106
4,CCCGCAGA,0.235
5,ACGGAACA,0.477
6,AAACGCGG,0.245
7,GTTTCTCA,-0.134
8,CACCCGCG,0.42
9,GAACCGGA,0.416
10,CCCGTTCC,0.347
11,AGGGATTC,-0.0434
12,AGCAAAAG,-0.336
13,GCCGGGCC,0.12
14,AAAGCTTT,0.00459
15,TTACGGAA,0.419
16,ATGGACAC,0.0372
17,CCCTAAGA,-0.243
18,CCTAGGTA,-0.174
19,ATGGAAGG,-0.197
20,CTCGCGGC,0.171
21,CTGGCGGA,0.131
22,CGGGATTC,0.382
23,CCCGCATC,0.0416
24,CCGACGAA,0.193
25,GGCTAACA,-0.132
26,AGATTCCG,0.453

row,Sequence,PBM E-score
1,ATTCCCGG,0.393
2,CCGGATCC,0.433
3,ACTTCCAA,-0.127
4,CACACCGC,0.166
5,CCTCAAGC,-0.113
6,AGGAAGTA,0.0507
7,CTCCGGAA,0.441
8,CCCGCGCG,0.382
9,ACCGGGGA,0.0294
10,CCGGCACG,0.279
11,GCACGGGA,0.315
12,AGGCGAAC,-0.114
13,ACCGGACG,0.311
14,AGGAACCG,0.123
15,GGCGGTAA,0.326
16,ACCGGACT,0.285
17,GCGGAAGC,0.347
18,GAAGGGCC,0.00364
19,CCCGGCAG,0.303
20,AAGCCCGG,0.379
21,CCTTTCCA,-0.0113
22,AGTGTTCC,0.301
23,ATGGTTCC,0.371
24,CAGGAAAG,-0.278
25,CGGGCCCA,0.0442
26,ATCCTATC,0.0308

row,Sequence,PBM E-score
1,CGAACTCG,0.17
2,CTTACCAA,-0.108
3,AGTCGACC,0.0168
4,GAGCGGAA,0.415
5,ATGGAAAA,0.0967
6,GCGGACCC,0.336
7,AGTCGGAA,0.414
8,ATATCCCC,0.0317
9,CTAAGATC,-0.0406
10,CATCCCGA,0.352
11,CGATAGGC,-0.216
12,AGTCCGCG,0.364
13,CGGGCCCG,0.44
14,CCCCCGGA,0.311
15,ATCCGGCC,0.403
16,AGTTTCCG,0.452
17,ACTGGAGC,-0.056
18,GTTCCGGA,0.475
19,ATTCGGAA,0.415
20,CCCGCGCA,0.288
21,CCTACTCC,-0.0705
22,AATTTGCT,-0.114
23,AACTTCCG,0.388
24,ACCGGAAC,0.474
25,AATCCGCT,0.16
26,AGGAGAAT,-0.00643

row,Sequence,PBM E-score
1,CAGGCGGG,0.0666
2,ACACAGGG,0.0204
3,ATCCGGAA,0.464
4,ATCCGTTA,0.364
5,CGAACTGA,0.0143
6,AGCGGCAC,0.118
7,CGTGGAAA,0.243
8,CATGAACG,-0.0457
9,CAAAAACC,0.0333
10,AAACGGGA,0.352
11,AAGGAACT,0.0764
12,AGCTCCCT,-0.178
13,ATGGGCCG,0.0292
14,ACTCCATA,-0.0901
15,CCCTGAGA,-0.165
16,ATAAGAGG,0.0703
17,TACGGAAA,0.402
18,GCTCCGTA,0.32
19,AATCCTAG,-0.108
20,GGACCGCA,0.243
21,CGACCGAG,0.124
22,CCCGCGAA,0.206
23,ACACCCGG,0.291
24,CGACCATA,0.0144
25,CCGGACGA,0.36
26,CGCTTCCG,0.419

row,Sequence,PBM E-score
1,ACCCATGC,-0.0401
2,ATTACCGG,0.243
3,CGTTCGGC,0.171
4,TAGGCTAA,-0.288
5,CTCGGAGC,0.276
6,CTGTTCTC,-0.0802
7,AAAAGATC,-0.0361
8,CCCGGTGC,0.215
9,CGGACCCC,0.198
10,CCAACCGC,0.146
11,ACATGCTG,-0.158
12,GATCTGCA,-0.0215
13,ATCTTTCC,0.265
14,CGGTCTTC,0.123
15,AAGGCCAG,-0.0965
16,GGCGGCGA,0.243
17,AGACTACT,-0.173
18,ACTGACCG,-0.00211
19,AAATTCCA,0.0847
20,CGGAAACG,0.396
21,ACTGGCGG,0.153
22,CCACTGCA,-0.0534
23,GGACGGTA,0.118
24,TGTCGGAA,0.383
25,ACCAGTCG,-0.0214
26,CTCGGACA,0.285

row,Sequence,PBM E-score
1,CACAGAAA,0.0151
2,AGGCTAAA,-0.297
3,ATCGGAAC,0.469
4,CGGAGCCC,0.208
5,AGCCATCA,-0.0552
6,TCCACGGA,0.477
7,CGTCGGAG,0.178
8,CAATTCTC,-0.138
9,CGTTCCCC,0.146
10,CGGGAAAG,0.281
11,GACCCCGA,0.109
12,TATCGAGA,-0.0727
13,GCTCCGGA,0.461
14,AATCAACT,0.0921
15,GACGGATC,0.313
16,GCGACCTA,0.0108
17,ATGCGCGA,0.0846
18,CGGAACAA,0.476
19,CCCACGGG,0.311
20,AATGCCGA,0.219
21,GCGTACGA,-0.0757
22,GACGGAAC,0.475
23,AGCCCCAT,-0.0914
24,CCGGGAGC,0.306
25,AGCGGACA,0.154
26,CGCAATGC,-0.0405

row,Sequence,PBM E-score
1,ACGCTCCG,0.315
2,CCAAGAGG,-0.122
3,ATCACCCA,-0.0491
4,CGGGGAAC,0.258
5,GATTCCGA,0.454
6,ATCCCGTA,0.242
7,ACGGGACC,0.241
8,CCGATTCC,0.395
9,ATCCCGTG,0.396
10,ACTGGGCG,-0.018
11,ATGAATAC,-0.0134
12,GCCTGGCC,0.00694
13,CGGGAATA,0.331
14,CGGTCGAA,0.0584
15,AGGAATGC,-0.0575
16,CTTCAGGC,-0.224
17,CACCCAAG,-0.071
18,CTTTTAAA,-0.00725
19,CCGTCTAG,0.178
20,GGTATTCA,0.0285
